Drawing on PubChem BioAssay AID651650 (Sanford-Burnham Center for Chemical Genomics, 2012), this text covers inhibition for 21 compounds.

Sequence of Neuropilin-1 (Homo sapiens) (O14786 whole entry, looked up): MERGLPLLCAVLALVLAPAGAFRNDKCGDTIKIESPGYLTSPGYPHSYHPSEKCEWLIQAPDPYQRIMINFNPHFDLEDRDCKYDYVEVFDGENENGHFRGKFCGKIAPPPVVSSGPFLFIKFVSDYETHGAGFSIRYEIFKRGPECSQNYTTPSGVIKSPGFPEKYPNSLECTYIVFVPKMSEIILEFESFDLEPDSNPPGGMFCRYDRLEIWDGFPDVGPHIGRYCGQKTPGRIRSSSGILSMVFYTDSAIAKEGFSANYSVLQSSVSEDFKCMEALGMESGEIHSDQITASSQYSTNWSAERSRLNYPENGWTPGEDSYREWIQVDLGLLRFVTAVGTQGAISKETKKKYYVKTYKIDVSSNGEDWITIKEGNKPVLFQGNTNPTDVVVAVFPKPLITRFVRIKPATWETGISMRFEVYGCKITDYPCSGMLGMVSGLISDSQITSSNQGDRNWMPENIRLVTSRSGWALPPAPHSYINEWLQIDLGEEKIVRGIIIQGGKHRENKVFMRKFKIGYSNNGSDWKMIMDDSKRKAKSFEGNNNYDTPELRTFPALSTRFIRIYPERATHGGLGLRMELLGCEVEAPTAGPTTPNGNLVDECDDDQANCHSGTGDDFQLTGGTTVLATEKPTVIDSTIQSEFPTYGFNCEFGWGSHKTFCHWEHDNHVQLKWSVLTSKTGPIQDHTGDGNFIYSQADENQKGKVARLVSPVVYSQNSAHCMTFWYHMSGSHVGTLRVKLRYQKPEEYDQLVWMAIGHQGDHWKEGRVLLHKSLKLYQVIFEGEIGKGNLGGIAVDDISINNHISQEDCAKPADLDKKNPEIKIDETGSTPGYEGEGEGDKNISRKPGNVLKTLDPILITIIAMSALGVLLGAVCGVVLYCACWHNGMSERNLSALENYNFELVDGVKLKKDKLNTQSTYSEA

The experiment concerns the target Neuropilin-1 (Homo sapiens) (UniProt O14786). The experiment can be described thus: NRP-1 b1b2 CendR peptide binding inhibitors, dose response, biochemical, FP and AlphaScreen panel (AID 651650). The conditions noted are these: NRP-1 b1b2 / RPARPAR peptide binding, FP or AlphaScreen; run 1, at 100 µM (top of the series).
On to `Cc1cccc(CN2CCN(C3CN(Cc4cn(Cc5cccc(Cl)c5)nn4)S(=O)(=O)C3)CC2)c1` (stereo unspecified), for which the inhibition stood at 33.2%.
On to `O=C(COc1ccc(Br)cc1CO)Nc1ccc(F)cc1`, for which the inhibition was -9.04%.
For `CC(CN1CCCCC1)OC(=O)c1ccc(Cl)cc1Cl` (stereo unspecified) the value was 30.1%; for `CCn1cc(C(=O)N2CCN(C(=O)c3ccco3)CC2)c2cc(OC)c(OC)cc2c1=O`, 77.9%; for `CC1(c2ccccc2)CC(C)(C)n2c(O)c(C3=NC(=S)NC3=O)c3cccc1c32` (stereo unspecified), 12.3%.
On to `O=c1[nH]c(Nc2ccccn2)cc2ccccc12`, for which the inhibition was 81.1%.
Consider `CN(C(=O)COC(=O)c1cnc(Cl)c(Cl)c1)C1CCCCC1`, for which the inhibition worked out at 49.2%.
To `NC(N)=NCCC[C@H](NC(=O)OCc1ccccc1)C(=O)O` belongs 17.2%; to `COCCNC(=O)c1cc(-c2ccccc2)nn1CC1CC(c2cccc([N+](=O)[O-])c2)=NO1` (stereo unspecified), 14.3%.
For `CCCCCCCN1C(Nc2ccccc2)=NC[C@@H]1Cc1ccccc1`, the inhibition came to 24.7%.
`Cc1cccc(-c2noc(CSc3ccccc3)n2)c1`: the inhibition turned out to be 0.214%.
As to `Cc1ccc(NC(=S)Nc2cccc3ccccc23)cc1`, the inhibition came to 13.4%.
Consider `Cc1cc2c(=O)[nH]cnc2s1`, for which the inhibition stood at 13.4%.
`CCOC(=O)C1=CCN(S(=O)(=O)c2ccccc2Br)C1c1ccccc1` (stereo unspecified): the inhibition was found to be 35.1%.
Consider `CC(C)(C)c1nc(SCC(=O)NCc2ccco2)c2ccccc2n1`, for which the inhibition worked out at 44.2%.
For `CC1CCN(C(=O)CSc2nncn2C)CC1` the value was 0.359%; for `Cc1ccc(CN(CC(=O)NC2CCCCC2)C(=O)c2csnn2)cc1`, 30.2%; for `O=C(NCCN1CCN(C(=O)c2cccc(OC(F)F)c2)CC1)c1cccc(OC(F)F)c1`, 0.403%.
For `CC(CN1CCOCC1)OC(=O)c1ccc2c(c1)OCCO2` (stereo unspecified) the value was 19.2%; for `CC1CCC(NC(=O)CSc2nncn2C)CC1` (stereo unspecified), 19.2%.
For the compound `CC(C)C[C@@H](COc1ccccc1)N1CCN(CCc2ccccc2)CCC1=O`, the inhibition turned out to be 46.6%.
